Test results published in PubChem BioAssay AID938 (National Center for Advancing Translational Sciences (NCATS), 2007).
Where “and” joins values, the source holds several entries; their conditions need not be identical. Equal values may be shown once. Out of some 73,000 compounds screened, about 1,800 (2.5%) were called active. Another 13% or so got no clear call; they are omitted. The call rests on the fitted dose curve; in most records, active means well fitted activation curve with a large enough effect; inconclusive means small, poorly fitted or top-dose-only effect; inactive means no such curve, though single readings can be large or run the other way. Shown is part of a subset that was picked to be rich in actives.

Experiment: qHTS Assay for Agonists of the Thyroid Stimulating Hormone Receptor: Activators of Intracellular cAMP Concentrations in Parental HEK 293; further: nearly all actives have a fitted effect of over 55% in size; on activation: % of control where 0% means no effect
Conditions: parental HEK293 CNG cAMP sensor, membrane potential fluorescence; series mostly up to 57.1 µM; activation: at the top concentration
Excerpt: NIH Chemical Genomics Center [NCGC]
NIH Molecular Libraries Screening Centers Network [MLSCN]
PI Name: Dr. Marvin Gershengorn
This cell based assay utilized a cyclic nucleotide gated ion channel (CNG) as a biosensor for cAMP induction. HEK 293 cells stably expressing the modified CNG were purchased from BD biosciences (http://www.atto.com/products/actone/features_benefits.shtml) . Stimulation of cAMP production causes the CNG to open and subsequent membrane depolarization to occur. A fluorescent membrane potential dye (BD biosciences) was utilized to detect cAMP stimulation in cells.
The cells were maintained in DMEM medium (Invitrogen) containing 10 % FBS (Hyclone), 100 units/ml Penicillin, 100 ug/ml Streptomycin (Invitrogen), and 250 ug/ml Geneticin (Invitrogen) and 1 ug/ml Puromycin (Invitrogen) at 37C in 5% CO2. This assay was used as a counterscreen to "qHTS Assay for Agonists of the Thyroid Stimulating Hormone Receptor", to control for compounds signaling through endogenous receptors and other targets of HEK 293 cells.
NCGC Assay Protocol Summary:
High Throughput Screening. Freshly passaged cells were dispensed into 1536-well assay plates at 4 ul/well in DMEM containing phenol red (Invitrogen), 10% FCS (Hyclone), and 100 units/ml Penicillin, 100 ug/ml Streptomycin (Invitrogen) and incubated at 37 C with 5% CO2 for 20 to 36 hrs before the robotic screening. The screen was initiated by addition of 4 ul/well membrane potential dye containing 100 uM RO 20-1724 (Sigma Aldrich), followed by 60 min incubation at room temperature to allow for dye equilibration across the cell membrane. 23 nl/well compound or control was then added to the assay plates, which were incubated for additional 30 min before reading a Envision fluorescence plate reader (Perkin Elmer) in bottom-read mode for fluorescence intensity (emission at 590 nm).
Keywords: cAMP, CNG Ion Channel, quantitative high throughput screening, qHTS, HTS, probe identification, CNG, cAMP, cyclic nucleotide gated ion channel PubChem
Potency means the concentration at half of the fitted maximal effect.

SMILES	Potency	activation
COc1ccccc1Nc1ncnc2c1oc1ccccc12	31.6 µM (active)	
N#CC1=C(N)OC2=C(C(=O)CCC2)C1C1CC=CCC1 (configuration not stated)		9.36% (inactive)
Cc1ccc(C(=O)Nc2ccccc2C(=O)NC2CCCCC2)cc1S(=O)(=O)N1CCOCC1	15.8 µM (active)	
C/C(=C\C(=O)c1ccccc1)Nc1cccc(O)c1		5.02% [at 11.4 µM] (inactive)
Cc1ccccc1NC(=O)c1cnn(-c2ccccc2)c1NC(=O)c1ccco1		5.37% (inactive)
Cc1cccc(C(=O)O)c1[N+](=O)[O-]		15% (inactive)
COCc1nc2ccccc2n1Cc1ccccc1Br	31.6 µM (active)	
CC(=O)c1nc(N2C(=O)C3CC=C(C)CC3C2=O)sc1C (configuration not stated)		1.5% (inactive)
Cc1ccc(NC(=O)CSc2nnc(-c3cnccn3)n2Cc2ccco2)cc1C		0.776% (inactive)
CCN(CC)CCCCn1c(-c2ccccc2)nc2c(N3CCOCC3)nc(C)nc21		25% (inactive)
O=c1c2ccccc2nnn1CSc1nc2sc3c(c2c(=O)n1CC1CCCO1)CCC3 (configuration not stated)		24.9% (inactive)
O=C1C(c2ccccn2)=[N+]([O-])c2ccccc21		4.84% (inactive)
C/C(CCN1CCCCc2nc(C)c(C)cc21)=N\O[C@@H](C)c1cn([C@@H]2COC[C@@H]2O)nn1		6.27% [at 11.4 µM] (inactive)
Cc1cccc(CC(=O)Nc2c3c(nn2-c2cccc(Cl)c2)CS(=O)C3)c1 (configuration not stated)	10 µM (active)	
COC(=O)Cn1cc(C(=O)c2cccs2)c2ccccc21		18.6% (inactive)
N/C(=N\c1nc2ccccc2o1)NC(=O)C(Cc1ccccc1)N1C(=O)c2ccccc2C1=O (configuration not stated)		6.18% (inactive)
O=c1c(CCc2ccccc2)nc2cncnc2n1C1CC1		2.16% (inactive)
COc1ccc(/C=C/NC(=O)Cc2ccc(OC)c(OC)c2)cc1		28.5% [at 11.4 µM] (inactive) and 7.24% [at 11.4 µM] (inactive)
CCOC(=O)C1CCN(C(=O)Cn2cc(C#N)c3ccccc32)CC1		-2.07% (inactive)
CC(C)[C@H](NC(=O)Nc1ccc(S(N)(=O)=O)cc1)C(=O)O		3.41% (inactive)
CCOC(=O)c1nc(-c2ccc3c(c2)OCO3)[nH]c1C		20.4% (inactive)

SMILES	Potency	activation
Cc1cc(C)cc(OCc2nnc(SCC(=O)Nc3ccccc3)o2)c1		6.95% (inactive)
Cc1nc(C)c(C(=O)Nc2cccc(C)c2C)o1		7.93% (inactive)
Cc1noc(C)c1S(=O)(=O)N(CC(=O)Nc1ccc2c(c1)OCCO2)c1ccc(C(C)C)cc1		20.2% (inactive)
O=C(Cn1nnc(-c2ccccc2)n1)NCc1ccc2c(c1)OCO2		12.1% (inactive)
O=C(CSc1nnc(-c2ccccc2)o1)N1CCOCC1		-5.4% (inactive)
CCn1c(CNc2ccc(OC)cc2)nnc1SCC(=O)c1ccc(OC)cc1		3.65% (inactive)
Cc1ccc(OCC(=O)Nc2ccc(-c3nnc(-c4ccco4)o3)cc2)cc1		21.5% (inactive)
CC1=CC(C)(C)N(C(=O)CSc2nnc(-c3ccccc3)o2)c2ccc(C)cc21	2 µM (active)	
CC(Cc1cccs1)NC(=O)NC1CCCCC1 (configuration not stated)		6.28% (inactive)
O=C(c1csnn1)N1CCC[C@@]2(CCN(c3cccc(-c4ccccc4)c3)C2)C1		3.98% (inactive)
CCOC(=O)C1CCN(C(c2cc3cc(C)cc(C)c3[nH]c2=O)c2nnnn2C2CCCCC2)CC1 (configuration not stated)		14.4% (inactive)
O=C(CSc1nnc(-c2cccs2)n1-c1ccccc1)NCc1ccco1		23.2% (inactive)
CC(=O)OCC(=O)[C@@]1(O)CC[C@@H]2[C@H]3CCC4=CC(=O)C=C[C@]4(C)[C@]3(F)[C@@H](O)C[C@@]21C		-1.34% [at 25.6 µM] (inactive)
Cc1cc(/C=N/n2cnnc2)c(C)n1-c1cccc(C(=O)O)c1		7.1% (inactive)
COc1ccc(C(=O)N2CCC3(CC2)CCN(c2ccccn2)CC3)cc1		14.2% (inactive)
COc1ccc(C2=NOC(C(=O)NCc3ccco3)C2)cc1OC (configuration not stated)		8.46% [at 2.29 µM] (inactive)
Cc1cc2nc3c(=O)[nH]c(=O)nc-3n(C[C@H](O)[C@H](O)[C@H](O)CO)c2cc1C		35.7% (inactive)
COc1ccc(NC(=O)CSc2nnc(-c3cccs3)n2Cc2ccco2)cc1OC		5.77% (inactive)
CC(C)(C)NC(=O)C(c1ccncc1)N(C(=O)CNC(=O)c1ccco1)c1ccc2c(c1)OCO2 (configuration not stated)		-1.28% (inactive)
Cn1c(=O)c2c(nc(N3CCCCCC3)n2CC(O)COc2ccc(Cl)cc2)n(C)c1=O (configuration not stated)		-35.3% (inactive)
Cc1cccc(OCc2nnc(SCn3nnc4ccccc4c3=O)o2)c1	25.1 µM (active)	

SMILES	Potency	activation
O=C(c1ccncc1)N1CCC2(CCCN(C(c3ccccc3)c3ccccc3)C2)CC1	10 µM (active)	
C[C@@H](c1ccccc1)N1C(=O)[C@H]2[C@H]3[C@H](O)[C@H](O)C/C(=N/OC[C@@H](O)COCc4ccco4)[C@@H]3CC[C@@H]2C1=O		5.7% [at 11.4 µM] (inactive)
CC(=O)N1CCC2(CCCN(c3ncccn3)C2)CC1		5.39% (inactive)
COCn1c(COc2ccccc2)nc2ccccc21		25.1% [at 11.4 µM] (inactive)
COc1ccc2[nH]c(=O)c(CN(CC3CCCO3)C(=O)Nc3ccccc3)cc2c1 (configuration not stated)		7.93% (inactive)
CCS(=O)(=O)N1CCN(C(=O)c2cccs2)CC1		1.24% (inactive)
CCc1ccc(NC(=O)CSc2nnc(-c3cnccn3)n2Cc2ccco2)cc1		16.3% (inactive)
O=C(NC(Cc1ccccc1)C(=O)N1CCCC1C(=O)O)c1ccccc1 (configuration not stated)		-0.0027% (inactive)
c1ccc2nc(C3=NCCN3)cnc2c1		-2.21% (inactive)
CCOC(=O)c1sc(NC(=S)n2cc(C)cn2)c(C(=O)OCC)c1C		4.01% (inactive)
N#Cc1nc(COc2ccc(-c3ccccc3)cc2)oc1NCc1cccnc1		16.9% (inactive)
COc1ccc2c(c1)C(C)=CC(C)(C)N2C(=O)CNCc1ccc2c(c1)OCO2	25.1 µM (active)	
CC1CCN(C(=O)Cn2cc(C(=O)c3ccco3)c3ccccc32)CC1	20 µM (active)	
Cc1ccc2c(c1)c1ncnc(N3CCc4ccccc4C3)c1n2C	25.1 µM (active)	
Fc1ccc(Br)cc1/C=N/n1cnnc1		11% (inactive)
CCOC(=O)c1cc2cc(-c3c(C(=O)OCC)oc4cc(O)cc(O)c4c3=O)ccc2o1		-9.15% (inactive)
O=C(Nc1cccc(F)c1)N1CCC2(CC1)CCN(S(=O)(=O)c1ccccc1)CC2		-5.07% (inactive)
O=C(c1cc(C(F)(F)F)cc(C(F)(F)F)c1)N1CCC2(CCCN(c3ccccn3)C2)CC1	25.1 µM (active)	
O=C(c1cc(C(F)(F)F)cc(C(F)(F)F)c1)N1CCC[C@@]2(CCN(c3ccccn3)C2)C1	15.8 µM (active)	
C[C@@H](C(=O)Nc1ccc2ccccc2c1)[C@@H]1C[C@@]1(C)[C@@H](NC(=O)c1cccnc1)c1ccccc1		26% (inactive)
